# Experimental data from PubChem BioAssay AID602393 (Broad Institute, 2012).
# The whole screen tested about 350,000 compounds, of which about 7,000 (2%) were called active. This is one part of a sample in which actives are shown more often than they occur. Unmarked numbers belong to inactive results. No stated cut-off is given here; in the data, active means activation above about 40%; inconclusive means no clear call, values can overlap the other calls; inactive means below that.
# Assay: raisers of Bmi1 knock-in reporter signal – mouse ES cells, Bmi1 luciferase knock-in, single point, esBAF inhibitor project, primary screen (AID 602393);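 further: 0% = median of the plate's neutral control wells and 100% = double that signal; a rise in the Bmi1 reporter signal indicates esBAF inhibition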
# Details: 24 h, at 12.5 µM, stronger effect = higher value, 100% = twice the neutral-well signal
row,Structure (SMILES),reporter increase
1,CCC(C(=O)OC)n1cnc2c(oc3ccccc32)c1=O (configuration not stated),2.51%
2,CCOC(=O)c1cn(CC(=O)Nc2ccc(C(C)C)cc2)nn1,-4.55%
3,CS(=O)(=O)Nc1cccc(C2=NN(S(=O)(=O)c3ccccc3)C(c3cccs3)C2)c1 (configuration not stated),-7.36%
4,COc1cccc(S(=O)(=O)N[C@H]2C=C[C@H](CC(=O)NC3Cc4ccccc4C3)O[C@H]2CO)c1,-3.77%
5,Cc1noc(C)c1S(=O)(=O)N(C)C[C@@H]1Oc2ccc(NC(=O)Cn3cnnn3)cc2CC(=O)N([C@@H](C)CO)C[C@H]1C,-6.08%
6,CCc1cc2c(=O)c(-c3nc4ccccc4n3C)c(CCCC(=O)O)oc2cc1OC(=O)C(C)(C)C,6.89%
7,Cc1cccc(C)c1NC(=O)COC(=O)c1ccccc1O,0.59%
8,C[C@H](CO)N1C[C@H](C)[C@H](CN(C)S(=O)(=O)c2ccccc2)Oc2cc(Br)ccc2S1(=O)=O,3.8%
9,Cc1ccc(S(=O)(=O)N[C@@H]2CC[C@H](CCNC(=O)C3CCOCC3)O[C@@H]2CO)cc1,3.97%
10,CCN(CC)c1ccc(C(=O)OCC(=O)c2ccco2)cc1,69.5% (active)
11,CCOc1cc(/C=C2\SC(N3CCCCC3)=NC2=O)ccc1O,30.3%
12,CCCOC(=O)C1=C(C)NC2=C(C(=O)C(C(=O)OC)C(C)C2)C1c1ccc(N(C)C)cc1 (configuration not stated),8.57%
13,O=C(COC(=O)c1ccc(F)cc1)Nc1ccc2c(c1)OCO2,1.17%
14,CCOC(=O)c1ccc(NC(=O)Cc2cccs2)cc1,49.7% (active)
15,C[C@H](CO)N1C[C@H](C)[C@H](CN(C)C(=O)Nc2ccc3c(c2)OCO3)Oc2ccc(NS(=O)(=O)c3ccc(Cl)cc3)cc2CC1=O,4.87%
16,O=c1cc(Cn2nnc(-c3ccc(Cl)cc3)n2)nc2sccn12,7.92%
17,COc1ccccc1-c1nnc(SCC(=O)N2CC(C)CC(C)C2)o1 (configuration not stated),0.0545%
18,COC(=O)C[C@H]1CC[C@@H](NC(=O)c2ccccc2)[C@@H](CO)O1,-2.05%
19,Fc1ccc2nc(N3CCCCC3)sc2c1,45.1% (active)
20,CCOC(=O)C1CCCN(C(=O)c2cncc(Br)c2)C1 (configuration not stated),-6.09%
21,Clc1ccc(-c2csc(-c3ccncc3)n2)cc1,51.5% (active)
22,CN1C(=O)c2cc(NC(=O)c3ccc(Cl)cc3)ccc2OC[C@@H]2O[C@@H](CC(=O)O)CC[C@H]21,5.97%
23,C[C@@H]1CN([C@H](C)CO)C(=O)c2cc(C#CC3CC3)cnc2O[C@H]1CN(C)C(=O)CC1CC1,3.96%
24,C[C@@H]1CN([C@H](C)CO)C(=O)c2cc(-c3ccncc3)cnc2O[C@@H]1CN(C)C(=O)Cc1cccnc1,-2.67%
25,O=C(COC(=O)c1cccc(Cl)c1Cl)NC1CCCCCC1,-2.51%
26,Cc1ccc(OCc2nc(C#N)c(N3CCCC3)o2)cc1,6.84%

row,Structure (SMILES),reporter increase
1,COc1ccc(-n2cnc3cc(NCc4ccco4)ccc32)cc1,56.7% (active)
2,CC(=O)c1ccc2c(ccc3ccccc32)c1,43.2% (active)
3,COC(=O)C[C@H]1CC[C@H](NC(=O)c2ccccc2)[C@@H](CO)O1,-1.98%
4,N/C(=N\OC(=O)/C=C/c1ccccc1)c1ccc(Br)cc1,23.9% (active)
5,O=c1oc2cc(O)ccc2cc1-c1ccc(F)cc1,47.3% (active)
6,CCNC(=O)C[C@@H]1CC[C@@H]2[C@@H](COc3ccc(NC(C)=O)cc3C(=O)N2C)O1,-3.06%
7,Fc1cccc(Cc2c(-c3ccc(Cl)cc3)nc3ccc(Cl)cn23)c1,7.58%
8,CC1(C)CC(CC(=O)O)C(=O)O1 (configuration not stated),3.84%
9,Cc1ccc(S(=O)(=O)N(C)C[C@@H]2Oc3c(NS(C)(=O)=O)cccc3C(=O)N([C@@H](C)CO)C[C@H]2C)cc1,-2.2%
10,COc1ccc(S(=O)(=O)Nc2ccc3c(c2)C(=O)N([C@@H](C)CO)C[C@@H](C)[C@H](CN(C)Cc2ccc(C(F)(F)F)cc2)OCCCC[C@@H](C)O3)cc1,-1.52%
11,COc1ccc(C(=O)OCC(=O)Nc2cc(C)on2)cc1F,0.512%
12,CN(C)C(=O)C[C@H]1CC[C@@H](NC(=O)Nc2cccc(F)c2)[C@H](CO)O1,-0.909%
13,Cc1cc(C(=O)NCCc2ccc(Cl)cc2)c(C)o1,55.1% (active)
14,CCCC(=O)Nc1ccc2c(c1)C(=O)N(C)C[C@@H](OC)[C@@H](C)CN(C(=O)CC)[C@H](C)CO2,-1.94%
15,O=C(C[C@@H]1C=C[C@@H](NS(=O)(=O)c2ccccc2)[C@@H](CO)O1)NCc1ccccc1F,-1.71%
16,CC(=O)c1cccc(NC(=S)N2CCCC2)c1,3.72%
17,O=C([C@@H]1[C@@H](CO)[C@@H]2Cn3c(ccc(C4=CCCC4)c3=O)[C@H]1N2C(=O)c1ccncc1)N1CCCCC1,-2.02%
18,O=C(Nc1ccc(Sc2ccc(Br)cc2)cc1)c1ccco1,30.7%
19,COc1ccc(-c2nnc(NC(=O)CS(=O)(=O)c3ccc(Cl)cc3)o2)c(OC)c1,-8.93%
20,Cn1c(SCC(=O)c2ccc(F)cc2)nnc1-c1ccccn1,39.1%
21,Cc1cc2c(=O)n(C)c(SCC(=O)c3cc4ccccc4o3)nc2s1,-5.28%
22,Cc1ccc(-c2noc(C3CCCN(C(=O)c4cccc(Cl)c4)C3)n2)o1 (configuration not stated),46.6% (active)
23,CCCNC(=O)[C@H]1[C@H](CO)[C@H]2Cn3c(ccc(C4=CCCC4)c3=O)[C@H]2N1C(=O)CC,-0.965%
24,C[C@@H]1CN([C@H](C)CO)C(=O)c2cc(C#CC3(O)CCCC3)cnc2O[C@H]1CN(C)C(=O)C1CCC1,2.77%
25,Cn1c(=NC(=O)C2CC2)sc2cc(F)cc(F)c21,62% (active)
26,O=C(NCc1ccccc1)c1cccc(NC(=O)C2CCCCC2)c1,-4.78%
